For 37 molecules, growth results are on record in PubChem BioAssay (NCI).

This is part of a sample that, as a whole, favours compounds with a hit. Of some 83,000 tested, about 20% had one in any assay.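 Cell lines were cultured in 96-well plates, exposed to a single compound concentration, and assessed for percent growth 48 hours later.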 A number with no mark means an inactive call. Activity calls are given as the source filed them. How the source made its calls: active means growth percent below 10; inactive means the rest.

This test has as its system MDA-MB-435 melanoma. The test can be described thus: NCI-60 one-dose screen, 48 h (100 = growth as untreated, 0 = no growth, -100 = all killed). Conditions: 10 µM unless noted.
As for `COc1ccc2c(c1)C(=O)/C(=C/c1ccc(OCC(=O)Nc3nccs3)cc1)O2`, the growth is 92.5%.

For `CN1C(=O)N(C)C2C1NN=c1s/c(=C\c3ccccc3)c(=O)n12` (configuration not stated), the growth was -26.1% (active).

Take `O=S(=O)(NCCCNc1cc(-c2c(-c3cccc(O)c3)nc3sccn23)ccn1)c1cccc(Cl)c1`: the growth was 27.4%. As to `Cn1ccc2c(c1=O)C(=O)c1nccc3c1c-2nc1ccccc13`, the growth is 76.4%. For `Cc1ccc(Cl)c(NS(=O)(=O)c2ccc(-c3cnc(C4CC4)o3)cc2)c1`, the growth was -59.6% (active).

Take `Cn1cc(-c2csc(-c3cccc(F)c3)n2)c2cccnc21`: the growth was -53.6% [100 µM] (active). Regarding `CC(C)Sc1nc(NNC(N)=S)c(C#N)c(-c2ccc(F)cc2)n1`, the growth is 108%.

In the case of `Cc1c(C(=O)OC(=NC2CCCCC2)NC2CCCCC2)sc2c1c(=O)nc1c(C#N)n[nH]n12`, the growth is 117%. Regarding `C=C(C)[C@@H]1CC[C@]2(C(=O)NC3CCCCC3)CC[C@]3(C)[C@H](CC[C@@H]4[C@@]5(C)CCC(=O)C(C)(C)[C@@H]5CC[C@]43C)[C@@H]12`, the growth was 93.6%. For `Clc1cccc(Cl)c1C(Nc1nc2ccccc2s1)Nc1nc2ccccc2s1`, the growth is 107%.

Regarding `Cc1cc[c-]cc1.Fc1c[c-]c(-c2ccccn2)c(F)c1.[Pt+2].c1ccc(P(C[PH+](c2ccccc2)c2ccccc2)c2ccccc2)cc1`, the growth was 8.28% (active). With `O=C(O)c1ccc2c(c1)CCC2`, the growth is 115%. With `C[C@H]1[C@H]2[C@H]3CC[C@@H]4[C@@]5(C)C/C(=C/c6ccco6)C(=O)C(C)(C)[C@@H]5CC[C@@]4(C)[C@]3(C)CC[C@]23CO[C@]1(C)[C@@H](C(=O)/C=C\c1ccco1)C3` the figure was 43.4%; with `CCOC(=O)c1ccc(N2NC(=O)/C(=C/c3ccc([N+](=O)[O-])o3)C2=O)cc1`, 109%; with `COc1ccc(-c2cc(-c3ccc(Nc4nc(Nc5ccc(Cl)cc5)nc(Nc5ccc(Cl)cc5)n4)cc3)nc(N)c2C#N)cc1`, -1.59% (active). As to `O=C1/C(=C/c2ccc(F)cc2)C=C(c2ccccc2)N1CCc1ccccc1`, the growth was 65.4%. With `O=c1c2c3c(sc2n2c(-c4cn(-c5ccccc5)nc4-c4ccc(Cl)cc4)nnc2n1Cc1ccccc1)CCCC3` the figure was 103%. As for `COC(=O)c1c2c(c[n+]([O-])c1C)C(=O)C=CC2=O`, the growth is -81.8% (active).

`Cc1ccc(-n2c(-c3ccccc3)c(-c3ccccc3)c3c(SCC(=O)n4[nH]c(N)cc4=O)ncnc32)cc1`: the growth is 106%.

Regarding `COc1cc(CCC[P+](c2ccccc2)(c2ccccc2)c2ccccc2)cc2c1OCO2`, the growth is 3.36% (active).

Turning to `COc1cccc(-c2nc3sccn3c2-c2ccnc(NCCNS(=O)(=O)c3cccc(Cl)c3)c2)c1`, the growth is 59.7%. Turning to `CC1=C([Se]CC(OC(=O)[C@@H](CO)NC(=O)OC(C)(C)C)C(=O)NC(C)(C)C)C(=O)c2ccccc2C1=O` (some centres not stated), the growth was -82.4% (active).

Turning to `Cc1ccc(Cc2cnc(NC(=O)c3ccc4noc(-c5ccccc5)c4c3)s2)cc1`, the growth was 85.8%.

With `N#CC1=C(/N=C/c2ccccc2)Oc2c(ccc3ccccc23)C1c1ccccc1` (configuration not stated), the growth is -42.1% (active).

In the case of `CC/C=C1/C(=O)C=C[C@@H]1C/C=C\CCCC(=O)O`, the growth was 54.1%. With `CC(=O)c1nc(Nc2ccc(C)cc2)sc1C` the figure was 103%; with `CC(=O)O[C@]1(C(C)=O)CCC2C3C[C@H](C)C4=CC(=O)CC[C@]4(C)C3CC[C@@]21C` (some centres not stated), 104%; with `CC(=O)N1N=C(c2ccc(Nc3nc(Nc4ccc(F)cc4)nc(Nc4ccc(F)cc4)n3)cc2)CC1c1cccc([N+](=O)[O-])c1` (configuration not stated), 111%. On to `Cc1occc1-c1n[nH]c(=S)n1N1C(=O)CSC1=S`, for which the growth is 99.5%. As to `COc1cccc(-c2nn(-c3ccccc3)cc2-c2ccnc(NCCCNC(=O)c3ccccc3)c2)c1`, the growth was 5.43% (active). `COc1cc(/C=N/Nc2ncc(-c3cc4cc5c(cc4o3)OCO5)s2)cc(OC)c1OC`: the growth is 18.9%. For the molecule `O=C(Nc1ccccc1Cl)Oc1ccc(-c2ccccc2)cc1`, the growth is 101%.

Take `COc1nc(N(C)O)nc(N(C)O)n1`: the growth is 49.8%. As to `CCN1CCN(c2nc(C)cc(NCc3cc(Nc4ccnc5cc(Cl)ccc45)ccc3F)n2)CC1`, the growth was -88.4% (active). Take `CCN(CC)c1nc(SCC(=O)Nc2nc3ccc(C)cc3s2)nc(-c2ccccc2)c1C#N`: the growth is 98.5%. On to `Cn1c(-c2c(N)n(Cc3cccnc3)c3nc(C#N)c(C#N)nc23)nc2ccccc21`, for which the growth was 89.3%.

In the case of `Cc1cc(NCc2cc(Nc3ccnc4cc(Cl)ccc34)ccc2F)nc(Cl)n1`, the growth was 37%.
